# Only some compounds are listed: those with a hit (about 2.6% of all), similar ones and a draw of the others.
# Nrf2 activator: activates Nrf2 signaling | AREc32 ARE-luciferase reporter (MCF7-derived line), luminescence, 24 h | Potency, µM (series often up to 46.1 µM), for the others: at the top dose activation, actives largely listed as activators | hit rate 0.31% among 410,000; also: potency is read from the fitted curve at half-maximal effect; % of control where 0% means no effect; nearly all actives have a fitted effect of over 65% in size
#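 Quantitative high-throughput format: AREc32 reporter cells, 1000 per well, received compound by pin transfer and were incubated 24 hr at 37 deg C, 5% CO2, before Steady-Glo luminescence detection.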
# A549 tox: A549 cytotoxicity, counter-screen for Nrf2 inhibitors. Potency, µM (series often up to 46 µM), for the others: top-dose activity change, negative = cytotoxicity, usual class: inhibitors. hit rate 0.16% among 390,000. AID 504648. A549 ARE-Fluc cells, CellTiter-Fluor viability, 18-24 h; also: potency is read from the fitted curve at half-maximal effect; % is scaled to controls: 0 for no effect and ±100 for the full control effect
#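 A549 ARE-Fluc cells in 5% FBS OPTI-MEM, 5000 cells/well, rested 2 h then exposed to compounds in concentration-response for 18-24 h at 37 °C. Viability by CellTiter-Fluor fluorescence (Ex 405/Em 525) after 30 min; luciferase luminescence (BugLite, 15 min, RT) read afterwards.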
# Nrf2 inh: Nrf2 pathway inhibition | hit rate 2.1% among 360,000 | Potency, µM (highest dose often 46 µM), for inactives: top-dose activity change, negative = inhibition, most hits filed as inhibitors | A549 ARE-Fluc reporter, luciferase luminescence, 18-24 h; also: potency is read from the fitted curve at half-maximal effect; % is scaled to controls: 0 for no effect and ±100 for the full control effect; nearly all actives have a fitted effect of over 60% in size
#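 A549 ARE_Fluc cells (5000/well, 5% FBS OPTI-MEM) pre-incubated 2 h, then treated with compounds 18-24 h at 37C/5% CO2 in concentration-response. CellTiter-Fluor viability read first; BugLite luciferase luminescence after 15 min at room temperature gives Nrf2 activity.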
# A-T KAP1 phos: candidate therapy for ataxia-telangiectasia | hit rate 0.19% among 320,000 | Potency, µM (titrated, usually from 57.5 µM), inactives show at the top dose activation, actives largely listed as activators | F2112 A-T fibroblasts, KAP-1 phosphorylation AlphaLISA; neocarzinostatin DNA damage 30 min before lysis | AID 485349; also: potency is read from the fitted curve at half-maximal effect; % of control where 0% means no effect; nearly all actives have a fitted effect of over 45% in size
#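 ATM-like activity read as KAP-1 phosphorylation via AlphaLISA donor/acceptor antibody pairs after lysis and 6 hr at 25C. Cells were ATM-null patient fibroblasts (F2112, hTERT), dosed 60 min, then exposed to the DSB inducer NCS for 30 min.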
# CCT modulator: modulators of cytosolic chaperonin (CCT/TRiC) activity | hit rate 0.3% among 360,000 | purified chaperonin ATPase assay, HTRF ADP detection, 30 min | AID 651819 | activity change, % (concentration not given with the values), hits read low; in the data active = activity change below about -30%; also: % is scaled to controls: 0 for no effect and ±100 for the full control effect
#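 Enzyme 40 or 20 nM (batch-dependent) in Tris pH 7.4/KCl/MgCl2/DTT; cpd 76 uM single point; ATP 10 uM; 30 min 37 °C; Transcreener ADP HTRF detection, 30 min RT; ratio 665/615.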
# TCR activator: activates T cell receptor signaling | 330,000 tested, under 10 active | Potency, µM (highest dose often 9.22 µM), inactives show top-dose activation of IL-2 secretion, usual class: activators | primary human leukocytes, anti-CD3, IL-2 HTRF, 48 h; also: % of control where 0% means no effect
#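 Human primary leukocytes + a-CD3 beads + cpd, 48 hr; IL-2 in supernatant by HTRF (ex 320nm / em 665nm). No co-stimulatory signal supplied.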
# An asterisk follows results filed as active; ? = inconclusive; nt = no result given; [ ] = dose if it differs, or a comment. Unless noted, calls follow the shape of the dose curve; as a rule, active = well fitted curve in the direction sought with a large enough effect; inconclusive = small, poorly fitted or top-dose-only effect, or another doubt; inactive = no such curve, though single readings can be large; an effect the other way counts as inactive or inconclusive.
SMILES,Nrf2 activator,A549 tox,Nrf2 inh,A-T KAP1 phos,CCT modulator,TCR activator
Cc1nn(-c2ccc(F)cc2)c(-n2cccc2)c1C(=O)NCCc1ccc(Cl)cc1,-4%,-5%,?,nt,nt,nt
CN1CCN(C(=O)C2CCC(CNS(=O)(=O)c3cccc4cccnc34)CC2)CC1 (stereo not given),-1%,-5%,10%,5%,0,1%
CCC(=O)N1c2ccccc2CC1C(=O)NCc1ccc(OC(C)C)cc1 (stereo not given),0%,1%,nt,nt,nt,nt
COC(=O)c1c(C)sc(-c2c(-c3ccc4c(c3)OCCO4)[nH]c3[nH]c(=O)[nH]c(=O)c23)c1O,1%,3%,10%,nt,nt,nt
COc1cc(C2CC(=O)N(CC(=O)Nc3ccccc3F)c3ccccc3S2)cc(OC)c1OC (stereo not given),-1%,-18%,?,nt,nt,nt
COc1cccc(C(=O)N/N=C/c2ccc(Oc3ccc([N+](=O)[O-])cn3)c(OC)c2)c1,0%,?,23µM*,-3%,1,-1%[46.1 µM]
COc1cc(COC(=O)c2cnc(C)cn2)c(OC)cc1Br,0%,-3%,13%,5%,-52*,2%
COc1cc(-c2noc(-c3nnn(-c4ccc(Cl)cc4)c3C)n2)cc(OC)c1OC,0%,0%,-11%,nt,nt,nt
COc1ccc(NC(=O)c2ccc(COc3ccccc3Br)o2)cc1OC,7%,-14%,23µM*,0%,0,-2%
COc1ccc2nc(Sc3c([N+](=O)[O-])nc(C)n3Cc3ccccc3)[nH]c2c1,?,?,13µM*,8%,-1,6%
CCCC12CN3CC(C)(CN(C1)C31CCCCC1)C2=O,-1%,-1%,6%,-6%,-48*,-1%
COc1ccc(C(=O)/C(C#N)=N/Nc2ccc([N+](=O)[O-])cc2)cc1,-1%,?,2.6µM*,-6%,-3,3%
CC(C)=CCC/C(C)=C/CNC(=O)C[C@H]1C[C@H](C(=O)N(C(C)C)C(C)C)[C@@]2(C)c3[nH]c4cc(-c5ccco5)ccc4c3CCN2C1=O,15%,?,23µM*,-18%,0,-2%[46.1 µM]
CC(C)c1ccc(NC(=O)C2CCN(C(=O)c3ccc(F)cc3)CC2)cc1,1%,-2%,-29%,nt,nt,nt
COc1ccc(CCNC(=O)C(=O)NCC2OCCN2S(=O)(=O)c2ccc3c(c2)OCCO3)cc1 (stereo not given),0%,-22%,9.2µM*,-7%,2,5%
CCOCCCNC(=O)c1cn(CC)c2ccc(S(=O)(=O)N3CCCC3)cc2c1=O,-1%,1%,1%,-10%,-52*,3%
COc1ccc(S(=O)(=O)NCc2ccccn2)cc1NC(=O)c1ccc(Cl)cc1,0%,-21%,-13%,5%,-1,-1%
COc1cc(/C=C/c2cc(OC(C)=O)c3ccccc3n2)c(OC(C)=O)c([N+](=O)[O-])c1,3%,15µM*,?,-5%,-2,6%
CCN(C(=O)c1cccc(S(=O)(=O)N(C)C)c1)C12CC3CC(CC(C3)C1)C2,0%,-15%,21µM*,14%,2,0%
Cc1ccc2c(c1)N(C)/C(=C/c1cccc[n+]1CCO)S2,2%,-21%,-15%,-4%,-3,5%
CCOc1ccc(C(=O)OCC(=O)NCC2CCCO2)cc1 (stereo not given),-1%,-2%,4%,-1%,-1,-4%
Cc1noc(C)c1-c1ccc2ncnc(NCc3ccc(Br)cc3)c2c1,nt,4%,-63%,nt,nt,nt
COc1ccc(C(=O)NCC(=O)OC(C(=O)Nc2cc(C(F)(F)F)ccc2Cl)c2ccccc2)cc1OC (stereo not given),nt,-3%,-16%,nt,nt,nt
COc1cc(-c2nn3c(-c4cc(-c5ccccc5)n[nH]4)nnc3s2)cc(OC)c1OC,nt,?,21µM*,nt,nt,nt
Oc1c(C=NCc2ccncc2)sc2ccccc12,14µM*,-13%,21%,14%,3,0%
SMILES,Nrf2 activator,A549 tox,Nrf2 inh,A-T KAP1 phos,CCT modulator,TCR activator
O=C(NCCCc1nc2ccccc2n1CCOc1ccccc1)C1CCCCC1,nt,-1%,-4%,nt,nt,nt
CCCCC1CCC(C(=O)NC2CCS(=O)(=O)C2)CC1 (stereo not given),-1%,7%,10%,-4%,-46*,2%[46.1 µM]
O=C(Nc1ncc2c(n1)CC(c1cccc(Cl)c1)CC2=O)c1ccco1 (stereo not given),4%,-17%,?,13µM*,-1,-4%
CC(C)COc1ccc(Nc2ncnc3ccc(Br)cc23)cc1,10%,3%,6%,nt,nt,nt
O=C(Cn1nc(Cc2cccnc2)c2ccccc2c1=O)N1CCN(c2ccccn2)CC1,0%,-4%,-12%,11%,-1,-4%
COc1ccc(C2Nc3ccccc3C(=O)N2Cc2ccccc2)cc1OCc1ccc(NC(C)=O)cc1 (stereo not given),nt,6%,0%,nt,nt,nt
COC(=O)c1sc(N2C(=O)C(O)=C(C(=O)c3ccc(C)o3)C2c2ccco2)nc1C (stereo not given),9%,-4%,3%,1%,-2,-2%
CC(C)CC(=O)Nc1ccc2c(c1)oc1ccccc12,5%,3%,?,-1%,-40*,5%
Cc1ccc(S(=O)(=O)CCC(=O)N2CCN(c3ccc([N+](=O)[O-])cc3)CC2)cc1,2%,-5%,21µM*,4%,-2,-1%
O=C(CSc1nc(-c2ccccc2)nc2c1CCCC2)c1ccc(Cl)cc1,0%,-5%,-1%,nt,nt,nt
CNc1sc(C(=O)c2cccs2)c(N)c1-c1nc2ccccc2s1,?,-21%,?,11%,-10,-2%
CS(=O)(=O)N(Cc1ccccc1)c1ccc(C(=O)Nc2cccnc2)cc1,1%,2%,-1%,4%,-2,-4%[46.1 µM]
COc1ccc(NC(=O)CCc2nnc3n(C)c(=O)c4sccc4n23)cc1Cl,-1%,3%,1%[9.27 µM],nt,nt,nt
O=C(CSc1n[nH]c(-c2ccncc2)n1)Nc1ccc(Br)cc1,2%,-2%,-7%,20µM*,0,-6%
COc1ccc(C(=O)Nc2ccc3c(c2)CCCN3C(=O)c2cccs2)c(OC)c1,0%,-4%,-1%,-3%,2,1%
CCOC(=O)c1c(NC(=O)CSc2nc3c(c(=O)n(C)c(=O)n3C)n2C(C)C)sc(C)c1C,-1%,1%,6%,-11%,-2,5%
CCCn1ccc2c(OCC(=O)NCc3ccccc3Cl)cccc2c1=O,2%,-3%,nt,nt,nt,nt
Cc1cccn2c(=O)c3cc(C(=O)NC4CCCCC4)c(=N)n(CCN4CCOCC4)c3nc12,4%,-18%,-1%,16µM*,-2,-7%
Cc1cc(C)cc(NC(=O)c2ccc([N+](=O)[O-])o2)c1,?,-10%,?,-2%,-3,-1%

# Assay outcomes from PubChem.
